Measured values as given in PubChem BioAssay AID1159580 (chemical genetic matrix, 2015).
About 2,000 (36%) of roughly 5,500 compounds were called active. Not shown: some 18% with an inconclusive outcome. The list shows a part of the results. A number with no mark means an inactive call. Rule as the data show it: active = normalized growth mostly below about 0.91 (no sharp cut-off); inconclusive = no clear call, values can overlap the other calls; inactive = mostly above about 0.92.

Assay: chemical genetic growth profiling, strain panel (AID 1159580);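 also: tested at 20 µM; growth read once vehicle control cultures reached saturation at 30 °C; 1 = growth at the plate median or of vehicle wells; lower values mean less growth of the strain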
Conditions: S. cerevisiae deletion strains, growth OD
[1] = locus YAL040C, strain CLN3, hits give low values
[2] = locus YCL061C, strain MRC1 (second series), hits give low values
[3] = locus YDR150W, strain NUM1, hits give low values
[4] = locus YDR363W, strain ESC2, hits give low values
[5] = locus YER002W, strain NOP16, hits give low values
[6] = locus YJR075W, strain HOC1, hits give low values
[7] = locus YMR307W, strain GAS1, hits give low values
[8] = locus YNL175C, strain NOP13, hits give low values
[9] = locus YNL197C, strain WHI3, hits give low values
[10] = locus YNL224C, strain SQS1, hits give low values
[11] = locus YOR083W, strain WHI5 (second series), hits give low values

**Q.** With `Cc1cccc(C(=O)NCN2CCN(c3ccccc3C#N)CC2)c1` as the compound, how does the normalized growth [1] read?
**A.** Its normalized growth is 0.963.

**Q.** What about the normalized growth [2] of the same compound?
**A.** The normalized growth was 0.978.

**Q.** And the normalized growth [3]?
**A.** Its normalized growth is 0.987.

**Q.** And the normalized growth [4]?
**A.** The normalized growth was 0.975.

**Q.** What about the normalized growth [5] of the same compound?
**A.** Its normalized growth is 0.974.

**Q.** And the normalized growth (locus YGR229C, strain SMI1, hits give low values)?
**A.** The normalized growth was 0.942.

**Q.** And the normalized growth [6]?
**A.** Its normalized growth is 0.978.

**Q.** And the normalized growth [7]?
**A.** Its normalized growth is 1.01.

**Q.** And the normalized growth [8]?
**A.** Its normalized growth is 0.979.

**Q.** What about the normalized growth [9] of the same compound?
**A.** The normalized growth was 0.976.

**Q.** What about the normalized growth [10] of the same compound?
**A.** The normalized growth was 0.993.

**Q.** And the normalized growth [11]?
**A.** The normalized growth was 0.982.

**Q.** What about the normalized growth (locus YPL241C, strain CIN2, hits give low values) of the same compound?
**A.** Its normalized growth is 0.982.

**Q.** For `FC(F)(F)c1cccc(NC(=S)Nc2csc(C(F)(F)F)c2-c2ccccc2)c1`, which normalized growth (locus YAR019C, strain CDC15, hits give low values) is on record?
**A.** The normalized growth was 0.968.

**Q.** And the normalized growth (locus YBL105C, strain PKC1, hits give low values)?
**A.** Its normalized growth is 0.998.

**Q.** What about the normalized growth (locus YBR135W, strain CKS1, hits give low values) of the same compound?
**A.** The normalized growth was 0.995.

**Q.** And the normalized growth (locus YBR136W, strain MEC1, hits give low values)?
**A.** The normalized growth was 0.97.

**Q.** And the normalized growth (locus YBR160W, strain CDC28, hits give low values)?
**A.** Its normalized growth is 0.988.

**Q.** What about the normalized growth (locus YDL017W, strain CDC7, hits give low values) of the same compound?
**A.** The normalized growth was 0.998.

**Q.** And the normalized growth (locus YDL028C, strain MPS1, hits give low values)?
**A.** Its normalized growth is 0.992.

**Q.** And the normalized growth (locus YDL101C, strain DUN1, hits give low values)?
**A.** Its normalized growth is 0.983.

**Q.** And the normalized growth (locus YDL108W, strain KIN28, hits give low values)?
**A.** The normalized growth was 0.993.

**Q.** What about the normalized growth (locus YDL132W, strain cdc53, hits give low values) of the same compound?
**A.** Its normalized growth is 0.98.

**Q.** What about the normalized growth (locus YDL214C, strain PRR2, hits give low values) of the same compound?
**A.** Its normalized growth is 0.944.

**Q.** And the normalized growth (locus YDR052C, strain DBF4, hits give low values)?
**A.** Its normalized growth is 0.987.

**Q.** What about the normalized growth (locus YDR054C, strain cdc34, hits give low values) of the same compound?
**A.** Its normalized growth is 0.97.

**Q.** What about the normalized growth (locus YDR226W, strain ADK1, hits give low values) of the same compound?
**A.** The normalized growth was 0.988.

**Q.** What about the normalized growth (locus YDR477W, strain SNF1, hits give low values) of the same compound?
**A.** Its normalized growth is 0.991.

**Q.** What about the normalized growth (locus YER123W, strain YCK3, hits give low values) of the same compound?
**A.** Its normalized growth is 0.991.

**Q.** And the normalized growth (locus YER133W, strain GLC7, hits give low values)?
**A.** The normalized growth was 0.964.

**Q.** What about the normalized growth (locus YFL009W, strain cdc4, hits give low values) of the same compound?
**A.** Its normalized growth is 0.977.

**Q.** And the normalized growth (locus YFL029C, strain CAK1, hits give low values)?
**A.** Its normalized growth is 0.954.

**Q.** And the normalized growth (locus YFR003C, strain YPI1, hits give low values)?
**A.** Its normalized growth is 0.997.

**Q.** What about the normalized growth (locus YFR019W, strain FAB1, hits give low values) of the same compound?
**A.** The normalized growth was 0.984.

**Q.** What about the normalized growth (locus YFR028C, strain CDC14, hits give low values) of the same compound?
**A.** Its normalized growth is 0.976.

**Q.** And the normalized growth (locus YGR040W, strain KSS1, hits give low values)?
**A.** Its normalized growth is 0.981.

**Q.** And the normalized growth (locus YGR052W, strain FMP48, hits give low values)?
**A.** Its normalized growth is 1.03.

**Q.** And the normalized growth (locus YGR092W, strain DBF2, hits give low values)?
**A.** The normalized growth was 0.951.

**Q.** What about the normalized growth (locus YHR030C, strain SLT2, hits give low values) of the same compound?
**A.** The normalized growth was 0.848 (active).

**Q.** And the normalized growth (locus YHR079C, strain IRE1, hits give low values)?
**A.** Its normalized growth is 0.958.

**Q.** And the normalized growth (locus YHR082C, strain KSP1, hits give low values)?
**A.** The normalized growth was 1.

**Q.** And the normalized growth (locus YHR205W, strain SCH9, hits give low values)?
**A.** Its normalized growth is 0.973.

**Q.** What about the normalized growth (locus YIL147C, strain SLN1, hits give low values) of the same compound?
**A.** The normalized growth was 0.984.

**Q.** What about the normalized growth (locus YJL095W, strain BCK1, hits give low values) of the same compound?
**A.** The normalized growth was 0.959.

**Q.** And the normalized growth (locus YJL128C, strain PBS2, hits give low values)?
**A.** The normalized growth was 0.973.

**Q.** And the normalized growth (locus YJL157C, strain FAR1, hits give low values)?
**A.** The normalized growth was 0.964.

**Q.** What about the normalized growth (locus YJR016C, strain ILV3, hits give low values) of the same compound?
**A.** The normalized growth was 0.984.

**Q.** And the normalized growth (locus YJR066W, strain TOR1 (second series), hits give low values)?
**A.** Its normalized growth is 0.934.

**Q.** What about the normalized growth (locus YJR066W, strain TOR1, hits give low values) of the same compound?
**A.** The normalized growth was 0.983.

**Q.** And the normalized growth (locus YKL048C, strain ELM1, hits give low values)?
**A.** Its normalized growth is 0.997.

**Q.** And the normalized growth (locus YKL067W, strain YNK1, hits give low values)?
**A.** Its normalized growth is 0.963.

**Q.** What about the normalized growth (locus YKL101W, strain HSL1, hits give low values) of the same compound?
**A.** The normalized growth was 0.952.

**Q.** And the normalized growth (locus YKL193C, strain SDS22, hits give low values)?
**A.** Its normalized growth is 0.985.

**Q.** And the normalized growth (locus YKL203C, strain TOR2, hits give low values)?
**A.** The normalized growth was 1.03.

**Q.** What about the normalized growth (locus YLR113W, strain HOG1, hits give low values) of the same compound?
**A.** Its normalized growth is 0.892.

**Q.** And the normalized growth (locus YLR133W, strain CKI1, hits give low values)?
**A.** The normalized growth was 0.96.

**Q.** What about the normalized growth (locus YLR403W, strain SFP1, hits give low values) of the same compound?
**A.** The normalized growth was 0.989.

**Q.** What about the normalized growth (locus YML070W, strain DAK1, hits give low values) of the same compound?
**A.** The normalized growth was 0.965.

**Q.** And the normalized growth (locus YMR001C, strain CDC5, hits give low values)?
**A.** The normalized growth was 0.993.

**Q.** And the normalized growth (locus YMR205C, strain PFK2 (second series), hits give low values)?
**A.** The normalized growth was 0.96.

**Q.** And the normalized growth (locus YMR277W, strain FCP1, hits give low values)?
**A.** The normalized growth was 0.987.

**Q.** And the normalized growth (locus YNL006W, strain LST8, hits give low values)?
**A.** Its normalized growth is 0.988.

**Q.** And the normalized growth (locus YNL020C, strain ARK1, hits give low values)?
**A.** The normalized growth was 0.964.

**Q.** What about the normalized growth (locus YNL161W, strain CBK1, hits give low values) of the same compound?
**A.** Its normalized growth is 0.988.

**Q.** And the normalized growth (locus YNL183C, strain NPR1, hits give low values)?
**A.** Its normalized growth is 0.976.

**Q.** What about the normalized growth (locus YNL207W, strain RIO2, hits give low values) of the same compound?
**A.** The normalized growth was 0.973.

**Q.** And the normalized growth (locus YNL222W, strain SSU72, hits give low values)?
**A.** Its normalized growth is 0.991.

**Q.** What about the normalized growth (locus YNL307C, strain MCK1 (second series), hits give low values) of the same compound?
**A.** Its normalized growth is 0.938.

**Q.** What about the normalized growth (locus YOL078W, strain AVO1, hits give low values) of the same compound?
**A.** The normalized growth was 0.986.

**Q.** What about the normalized growth (locus YOL136C, strain PFK27, hits give low values) of the same compound?
**A.** The normalized growth was 0.953.

**Q.** And the normalized growth (locus YOR061W, strain CKA2, hits give low values)?
**A.** Its normalized growth is 0.945.

**Q.** What about the normalized growth (locus YOR119C, strain RIO1, hits give low values) of the same compound?
**A.** Its normalized growth is 0.978.

**Q.** And the normalized growth (locus YOR231W, strain MKK1, hits give low values)?
**A.** Its normalized growth is 0.957.

**Q.** What about the normalized growth (locus YOR329C, strain SCD5, hits give low values) of the same compound?
**A.** The normalized growth was 0.991.

**Q.** And the normalized growth (locus YPL031C, strain PHO85, hits give low values)?
**A.** The normalized growth was 0.976.

**Q.** And the normalized growth (locus YPL153C, strain RAD53, hits give low values)?
**A.** The normalized growth was 0.976.

**Q.** What about the normalized growth (locus YPL204W, strain HRR25, hits give low values) of the same compound?
**A.** Its normalized growth is 0.955.

**Q.** And the normalized growth (locus YPL209C, strain IPL1, hits give low values)?
**A.** The normalized growth was 0.997.

**Q.** And the normalized growth (locus YPL256C, strain CLN2, hits give low values)?
**A.** Its normalized growth is 0.934.

**Q.** What about the normalized growth (locus YPR025C, strain CCL1, hits give low values) of the same compound?
**A.** The normalized growth was 0.992.

**Q.** And the normalized growth (locus YPR106W, strain ISR1, hits give low values)?
**A.** Its normalized growth is 0.984.

**Q.** What about the normalized growth (locus YPR111W, strain DBF20, hits give low values) of the same compound?
**A.** Its normalized growth is 0.981.

**Q.** What about the normalized growth (strain NNK1, hits give low values) of the same compound?
**A.** The normalized growth was 0.991.

**Q.** What about the normalized growth (strain TSCII, hits give low values) of the same compound?
**A.** The normalized growth was 0.968.

**Q.** Which results are given for `CC(O)C(O)[C@H]1CNc2nc(N)[nH]c(=O)c2N1` (stereo partly drawn)?
**A.** normalized growth [1]: 1.04; normalized growth [2]: 1.01; normalized growth [3]: 1.02; normalized growth [4]: 1.01; normalized growth [5]: 1; normalized growth [6]: 1.04; normalized growth (locus YMR263W, strain SAP30, hits give low values): 1.01; normalized growth [7]: 0.995; normalized growth (locus YNL128W, strain TEP1, hits give low values): 0.998; normalized growth [8]: 0.999; normalized growth [9]: 1.01; normalized growth [10]: 1; normalized growth [11]: 1.02; normalized growth (locus YPL055C, strain LGE1, hits give low values): 1.04
